Assay type in all cases: functional
Assay [1] concerns the target Solute carrier family 2, facilitated glucose transporter member 1 (Homo sapiens) (UniProt P11166). The experiment in a line: ST_JUDE_LEISH: Cytotoxicity at 2uM final concentration against transgenic Leishmania Mexicana promastigotes LmGLUT1 that are glucose transport deficient and complemented with the human glucose transporter GLUT1. Activity is measured by DNA content using SYBR green in vitro.

The target in assay [2] is Hexose transporter 1 (Plasmodium falciparum) (UniProt O97467). Briefly: ST_JUDE_LEISH: Cytotoxicity at 2uM final concentration against transgenic Leishmania Mexicana promastigotes LmPfHT that are glucose transport deficient and complemented with the Plasmodium falciparum hexose transporter. Activity is measured by DNA content using SYBR green in vitro.
Assay [3] concerns the target Glucose transporter (Leishmania mexicana) (UniProt O61059). Briefly: ST_JUDE_LEISH: Cytotoxicity at 2uM final concentration against transgenic Leishmania Mexicana promastigotes LmGT2 that are glucose transport deficient and complemented with the L. Mexicana glucose transporter 2. Activity is measured by DNA content using SYBR green in vitro.

Among the data in ChEMBL document CHEMBL3433997, “St. Jude Leishmania screening dataset” (2016) are inhibition values, retold here.

Sequence of Solute carrier family 2, facilitated glucose transporter member 1 (Homo sapiens) (P11166 whole entry): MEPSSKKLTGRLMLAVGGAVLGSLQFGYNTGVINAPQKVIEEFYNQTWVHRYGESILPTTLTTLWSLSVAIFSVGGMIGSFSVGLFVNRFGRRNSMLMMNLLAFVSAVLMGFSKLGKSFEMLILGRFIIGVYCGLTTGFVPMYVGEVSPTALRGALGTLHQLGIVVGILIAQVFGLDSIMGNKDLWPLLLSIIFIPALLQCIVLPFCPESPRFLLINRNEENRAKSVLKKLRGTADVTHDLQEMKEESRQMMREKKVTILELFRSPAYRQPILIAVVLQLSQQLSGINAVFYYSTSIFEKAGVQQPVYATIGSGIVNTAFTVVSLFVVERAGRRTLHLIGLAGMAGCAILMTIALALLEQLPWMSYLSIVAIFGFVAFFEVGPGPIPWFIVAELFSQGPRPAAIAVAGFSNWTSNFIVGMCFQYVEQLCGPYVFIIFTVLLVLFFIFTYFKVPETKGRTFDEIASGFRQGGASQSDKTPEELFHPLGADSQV

In the case of `CCCC(C)C(=O)N1CCOC(COCc2cccc(C(F)(F)F)c2)(c2ccc(Cl)cc2)C1` (stereo not drawn), the results for the inhibition in assay [1], in assay [2] and in assay [3] were -0.83%, 0.15% and -1.52%, respectively.

Turning to `CCn1c(C=Cc2cc(Br)ccc2O)nc2ccccc2c1=O`, the inhibition in assay [1] is -1.02%; in assay [2], 0.39%; in assay [3], 0.51%.

Consider `CC(=O)N(C)/N=C/[C@H](CCc1ccccc1)NC(=O)[C@H](CC(C)C)NC(=O)c1cccc(OCCN2CCOCC2)c1`, for which the inhibition was found to be 9.6% in assay [1], 9.59% in assay [2] and 8.5% in assay [3].

Consider `CN(C)CCC1CCN(CCS(=O)(=O)c2cccc(Nc3ccc(-c4ccsc4)cn3)c2)CC1`, for which the inhibition in assay [1] was -0.36%; in assay [2], 0.82%; in assay [3] it was 1.59%.

`CN1CCN(CC2(Nc3nccc(NCc4ccc(Cl)cc4Cl)n3)CCCCC2)CC1`: the inhibition in assay [1] came to 6.66%; in assay [2] it was 7.74%; in assay [3], 6.18%.

Turning to `O=S(=O)(NCCN1CCCC1)c1ccc(-c2cccc(CNCc3ccc(F)cc3)c2)cc1`, the inhibition in assay [1] is 1.16%; in assay [2] it was 1.09%; in assay [3], -0.22%.

Turning to `CC(C)CCNC(=O)C1Cc2c([nH]c3cc(Br)ccc23)C2(CCN(CCc3ccccc3)CC2)N1` (stereo not drawn), the results for the inhibition in assay [1], in assay [2] and in assay [3] were 3.44%, 2.47% and -3.76%, respectively.

In the case of `CN1CCN(Cc2ccc(OCc3cccc(COc4ccc(CN5CCN(C)CC5)cc4I)c3)c(I)c2)CC1`, the results for the inhibition in assay [1], in assay [2] and in assay [3] were 1.53%, 0.72% and -0.68%, respectively.

With `COc1ccc(C(=O)NCc2ccccc2-c2ccc(C(C)(C)C)cc2)cc1O`, the inhibition stood at 3.25% in assay [1], 5.39% in assay [2] and 1.49% in assay [3].

Take `Cc1cccc(NC(=O)N(Cc2cc3cc(C)cc(C)c3[nH]c2=O)C2CC2)c1`: the inhibition came out at 9.62% in assay [1], 10.1% in assay [2] and 6.55% in assay [3].

`CC(C)(C)c1ccc(CN2CCC(CNC(=O)c3cc(-c4cccc(C(F)(F)F)c4)cs3)C2)cc1` (stereo not drawn): the inhibition in assay [1] was -1.18%; in assay [2] it was -0.44%; in assay [3], -5.97%.

On to `Cc1ccc(S(=O)(=O)N(CCCN2CCN(C)CC2)Cc2csc(-c3ccc(CNCc4ccccc4)cc3)n2)cc1`, for which the inhibition in assay [1] worked out at 9.12%; in assay [2], 7.67%; in assay [3] it was 9.91%.

Consider `CCCCn1c(SC(C)C)nc2c(c1=O)C1(CCCCC1)Cc1ccccc1-2`, for which the inhibition worked out at 4.14% in assay [1], 4.8% in assay [2] and 3.66% in assay [3].

As for `CCOc1cccc(C(=O)Nc2cccc(CN3CCCN(Cc4ccc(O)cc4)CC3)c2)c1`, the values for the inhibition in assay [1], in assay [2] and in assay [3] were 3.17%, 3.14% and 5.38%, respectively.

For the compound `Cc1cc(N[C@@H](Cc2ccccc2)C(=O)NCCOc2ccccc2)nc(NCCc2ccccc2)n1`, the inhibition in assay [1] amounted to 6.59%; in assay [2], 5.86%; in assay [3], 3.92%.

Consider `COc1cc2c(c(OC)c1[N+](=O)[O-])C=CC1(O2)N(C)c2ccc([N+](=O)[O-])cc2C1(C)C` (stereo not drawn), for which the figures for the inhibition in assay [1], in assay [2] and in assay [3] were 4.19%, 0.99% and 1.36%, respectively.

Take `Cc1cc(NC(=O)Nc2ccc(C(C)(C)C)cc2)c2ccccc2n1`: the results for the inhibition in assay [1], in assay [2] and in assay [3] were 1.18%, 3.8% and -3.31%, respectively.

With `COC(=O)c1c(C#N)c(OC)cc(O)c1CSC[C@@H](CN1CCCCC1)Nc1nc(-c2ccc([N+](=O)[O-])cc2)cs1`, the inhibition in assay [1] was -0.16%; in assay [2] it was -0.29%; in assay [3], 0.57%.

On to `O=C(Nc1cccc(F)c1)c1ccc(C(=O)NC2CCN(CC3CCCCC3)C2)cc1` (stereo not drawn), for which the inhibition in assay [1] is 11.1%; in assay [2], 9.73%; in assay [3], 8.76%.

As to `CCc1ccccc1N1CCN(CCCC(=O)c2ccc(NC(=O)c3cc(Cl)cc(Cl)c3)cc2)CC1`, the inhibition in assay [1] came to 3.17%; in assay [2], 4.43%; in assay [3] it was 3.44%.

As for `COc1ccc(C(C(=O)NC2CCN(C[C@H](O)c3ccnc4ccc(OC)cc34)CC2)N2CCc3ccccc3C2)cc1` (stereo partly drawn), the inhibition came to 2.66% in assay [1], 2.33% in assay [2] and 2.69% in assay [3].

For `COc1cc2nc(Nc3ccc(C)cc3)nc(Nc3ccc(C)cc3)c2cc1OC`, the inhibition in assay [1] worked out at 100%; in assay [2], 101%; in assay [3] it was 98.1%.

As to `O=C(Nc1cccc(-c2cccc(-c3nc4cc(F)ccc4[nH]3)c2)c1)Nc1ccc(F)c(F)c1F`, the results for the inhibition in assay [1], in assay [2] and in assay [3] were 7.82%, 7.26% and 7.83%, respectively.

For the compound `CCc1c[nH]c2c(N3CCCS3(=O)=O)cc(C(=O)N[C@@H](Cc3ccccc3)[C@H](O)CNC(C)(C)CCCC(C)C)cc12`, the inhibition in assay [1] worked out at 1.92%; in assay [2], 2.29%; in assay [3], 0.89%.

Take `CC1CN(Cc2cccc(C#N)c2)CCN1c1ccc(NC(=O)c2cccs2)cc1` (stereo not drawn): the inhibition in assay [1] was 6.93%; in assay [2], 7.96%; in assay [3], 4.53%.

Regarding `CC(C)n1nc(C(=O)N2CCN(c3ccccc3)CC2)c2ccccc2c1=O`, the inhibition in assay [1] is 1.27%; in assay [2] it was -0.42%; in assay [3], -0.69%.

For the compound `Cc1cc(N[C@@H](CC(C)C)C(=O)NCc2cccs2)nc(Nc2ccccc2)n1`, the inhibition is 5.66% in assay [1], 3.95% in assay [2] and 2.84% in assay [3].

On to `CC[C@@H]([C@@H](Cc1cc2ccccc2s1)C(=O)N[C@@H](CCCCNC(=O)OCc1ccccc1)C(=O)Nc1ccccn1)N(O)C=O`, for which the inhibition was found to be 5.52% in assay [1], 4.31% in assay [2] and 3.75% in assay [3].

Take `CCCCc1ccc(C(=O)NC2CCN(C[C@H](O)c3ccnc4ccc(OC)cc34)CC2)cc1`: the inhibition in assay [1] was 66.8%; in assay [2], 65.3%; in assay [3], 76.8%.

As to `O=C(O)c1ccc(-c2cnc3ccc(NC4CCC(O)CC4)nn23)cc1` (stereo not drawn), the inhibition in assay [1] was 0.42%; in assay [2] it was 0.39%; in assay [3] it was -0.34%.

Turning to `COc1cccc(-c2ccc(O)c(CNCCc3cccc(F)c3)c2)n1`, the inhibition in assay [1] is -0.7%; in assay [2] it was 3.14%; in assay [3], 2%.

Usually inhibition stands for the relative decrease from the control value, in per cent.
